# Assay results as given in PubChem BioAssay.
# A number with no mark means an inactive call. Active and inactive are the calls of the source.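 How the source made its calls: active means inhibition at or above 50% relative to wild type and mutant plate controls; inactive means inhibition below 50%.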
# Assay: inhibitors of Chlamydomonas gravitaxis, primary screen, whole organism, Chlamydomonas reinhardtii, WT vs cilia-less mutant, absorbance, 96-well (AID 463189);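 further: 0% = wild type cc124 cells in DMSO and 100% = ciliumless bld1 mutant cells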
# Settings: OD600 absorbance, 2 days, at 10 µM, active compounds read high
row,SMILES,inhibition
1,O=C1C=C(O)CC(c2cccs2)C1 (stereo not given),-9.61%
2,Cc1c(C(Nc2ccccn2)c2ccccc2)c(=O)n(-c2ccccc2)n1C (stereo not given),23.1%
3,O=C(c1nsnc1-c1ccccc1O)N1CCCCC1,24.8%
4,Cc1cc(=O)oc(C)c1C(=O)N1CCN(C)CC1,5.44%
5,CCCOc1ccc(C2NC(=O)NC2=O)cc1 (stereo not given),-17%
6,O=c1c(-c2ccc3c(c2)OCCO3)c(C(F)(F)F)oc2cc(O)cc(O)c12,29.9%
7,Cn1c(=NCC(O)COc2ccccc2)sc2ccccc21 (stereo not given),16.2%
8,COc1cc(-c2cc(C(F)(F)F)n3ncc(C(=O)O)c3n2)cc(OC)c1OC,-8.65%
9,CCOC(=O)CSc1nc(-c2ccncc2)ccc1C#N,-7.15%
10,COc1ccc(OCC(O)Cn2c(Nc3cccc(C)c3)nc3c2c(=O)n(C)c(=O)n3C)cc1 (stereo not given),7.54%
11,CCCCn1c2nc3ccccc3nc2c2c(=O)n(CC(C)C)cnc21,33.2%
12,CCN(CC)S(=O)(=O)c1ccc2c(c1)c(C(=O)O)cn2C,22.9%
13,CSc1nc(C)cc(OCCNS(=O)(=O)c2cc(C)ccc2C)n1,117% (active)
14,CCOc1nc(SC(C(C)=O)C(=O)Nc2ccccc2)nc(N(C)C)n1 (stereo not given),-7.41%
15,O=C(Oc1ccccc1N1C(=O)CCC1=O)c1ccco1,-13.9%
16,Cc1cc(C)c(C#N)c(SCC(=O)NC2CC2)n1,0.954%
17,COC(=O)c1ccccc1NC=C1C(=O)OC2(CCCCC2)OC1=O,46.5%
18,Cc1cc(C)n(C(=O)CN2C(=O)CCC2=O)n1,17.3%
19,CN1C2C=C3C(C#N)=C(N)C(C#N)(C#N)[C@@H](c4ccsc4)[C@@H]3C1CC2 (stereo not given in full),6.82%
20,Cc1ccc(/C=c2\sc3n(c2=O)CN(c2ccc(Br)cc2)CN=3)o1,-6.84%

row,SMILES,inhibition
1,Clc1ccccc1-c1nn2c(-c3ccccn3)nnc2s1,48.8%
2,CC(=O)NC1(C(F)(F)F)C(=O)Nc2c1c(=O)n(C)c(=O)n2C (stereo not given),2.3%
3,CC(Sc1nc(N2CCCCC2)c2c(c1C#N)CCCC2)C(=O)O (stereo not given),-8.39%
4,CCN(CC)CCCn1c(C)cc2c(c1=O)C(c1cccc(Cl)c1)C(C#N)=C(N)O2 (stereo not given),-6.29%
5,CCCCOC(=O)CSc1nc(N)c(C#N)c(-c2ccc(OC)cc2)c1C#N,-17.4%
6,COc1ccc(N2CCN(C3CC(=O)NC3=O)CC2)cc1 (stereo not given),5.23%
7,O=C(c1ccco1)N1CCN(c2ncnc3c2[nH]c2ccccc23)CC1,-4.22%
8,COc1ccc(OC)c(C2NC(=O)c3sc(=S)n(-c4ccccc4)c3N2)c1 (stereo not given),-6.25%
9,CCOc1ccc(-c2nn3c(-c4ccc(OC)cc4)nnc3s2)cc1,5.79%
10,c1cncc(-c2nnc3sc(C4CCCCC4)nn23)c1,91.8% (active)
11,Cc1c(C(=O)O)c(=S)sn1CCOc1ccccc1,4.87%
12,CCC1(C)Cc2c(sc3c2c(=O)n(C)c2nnc(SCc4ccc5c(c4)OCO5)n32)CO1 (stereo not given),46.1%
13,CCCC(=O)N1CCN(c2nc(CC(C)C)c3c(c2C#N)CCC3)CC1,-3.24%
14,COC(=O)c1c(C)noc1-c1cc(C)on1,-9.07%
15,CN1c2ccccc2N(C)C1c1c(O)ccc2ccccc12,1.66%
16,O=C1CCC(=O)N1CN(C(=O)c1ccco1)c1ccc(Cl)c(Cl)c1,-12.3%
17,CC(C)Oc1ccc(Cc2c(O)nc(NCCCN(C)C)[nH]c2=O)cc1,26.1%
18,CCCCOc1ccc(CSC(CC(=O)O)C(=O)O)cc1 (stereo not given),1.39%
19,COCc1cc(=O)[nH]c(Nc2nc3ccc(C)cc3o2)n1,2.95%
20,CCOC(=O)CCCCC(=O)NC(CO)C(=O)NC (stereo not given),-2.9%
